In general, inhibition refers to the change of the read-out against control, counted positive when it falls.

The whole screen tested about 290,000 compounds, of which about 160 (0.055%) were called active. The sample as a whole holds a higher share of actives than the screen did. Unmarked numbers belong to inactive results. No stated cut-off is given here; in the data, active means inhibition above about 50%; inactive means the rest.

For this experiment, the target named is Tyrosine-protein phosphatase non-receptor type 22 (Homo sapiens) (UniProt Q9Y2R2). Nature of the experiment: inhibitors of LYP phosphatase, biochemical, fluorescence intensity, uHTS (AID 1779).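 Further: plate controls were vehicle with enzyme for no effect and no enzyme for full effect.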 Conditions: recombinant LYP phosphatase, at 11.5 µM, active compounds read high.
Sequence of Tyrosine-protein phosphatase non-receptor type 22 (Homo sapiens) (Q9Y2R2 whole entry, looked up): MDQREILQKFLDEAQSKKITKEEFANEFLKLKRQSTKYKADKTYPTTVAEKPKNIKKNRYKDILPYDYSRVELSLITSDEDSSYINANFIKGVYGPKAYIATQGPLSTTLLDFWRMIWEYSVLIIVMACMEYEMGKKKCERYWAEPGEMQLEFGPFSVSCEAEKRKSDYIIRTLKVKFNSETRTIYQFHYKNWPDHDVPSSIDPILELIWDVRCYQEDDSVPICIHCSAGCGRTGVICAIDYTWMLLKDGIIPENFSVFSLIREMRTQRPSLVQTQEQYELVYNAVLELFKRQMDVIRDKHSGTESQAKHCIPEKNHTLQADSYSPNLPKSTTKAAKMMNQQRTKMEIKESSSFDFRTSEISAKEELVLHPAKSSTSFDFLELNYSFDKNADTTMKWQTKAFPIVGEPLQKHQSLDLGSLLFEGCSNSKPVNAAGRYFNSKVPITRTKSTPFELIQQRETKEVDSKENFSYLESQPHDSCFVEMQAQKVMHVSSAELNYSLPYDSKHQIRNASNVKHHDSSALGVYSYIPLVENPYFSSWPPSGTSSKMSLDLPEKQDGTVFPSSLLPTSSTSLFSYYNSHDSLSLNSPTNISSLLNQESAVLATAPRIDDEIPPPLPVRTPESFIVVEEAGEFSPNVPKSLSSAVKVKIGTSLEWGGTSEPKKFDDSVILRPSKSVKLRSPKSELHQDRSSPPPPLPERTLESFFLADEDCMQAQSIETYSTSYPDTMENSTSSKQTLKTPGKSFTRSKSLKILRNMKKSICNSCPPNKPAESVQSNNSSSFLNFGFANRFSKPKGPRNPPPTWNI
Turning to `CC(C)CC1=NN(C(=O)c2ccco2)C(O)(C(F)(F)F)C1` (configuration not stated), the inhibition is -6.1%. Consider `CCc1nc2cc([N+](=O)[O-])c([N+](=O)[O-])cc2[nH]1`, for which the inhibition is 54.4% (active). In the case of `O=C(CN1C(=O)NC2(CCc3ccccc3C2)C1=O)Nc1ccc(F)cc1` (configuration not stated), the inhibition is 2%. As for `COC(=O)C1=NN(C(=O)c2cccc(Cl)c2)C(O)(C(C)(C)C)C1` (configuration not stated), the figure is 65.7% (active).

For the compound `N#Cc1c(/N=C\c2ccc(O)c([N+](=O)[O-])c2)sc2c1CCCC2`, the inhibition was 7.9%.

Regarding `COc1ccc(C2CC23N=C(c2ccccc2)OC3=O)cc1` (configuration not stated), the inhibition was -2.9%. As for `CC(=O)Nc1ccc(NC(=O)C2C3C=CC(C3)C2C(=O)O)cc1` (configuration not stated), the figure is -6.4%; as for `CN(CC(=O)Nc1ccc(F)cc1)C(=O)CSc1nc2ncc(Cl)cc2[nH]1`, -4.4%; as for `CCOc1ccccc1-c1cc(C(=O)N/N=C/c2ccc(O)c(OC)c2)c2ccccc2n1`, 64.5% (active). Consider `CSc1ccccc1NC(=O)CSc1nnc(Cc2ccccc2)o1`, for which the inhibition was -12.7%.

On to `O=C(c1cc2cc(Cl)ccc2[nH]1)N1CCN(C(=O)c2ccco2)CC1`, for which the inhibition is -9.3%. The result for `O=C(NC1CCCCC1)C(c1ccccc1)N1CCc2ccccc21` (configuration not stated) reads 3%; that for `CC(=O)Nc1ccc(NC(=O)CSc2ccc(C)cc2)cc1`, -2.7%; that for `C=CCN(CC=C)C(=S)NC(=O)/C=C/c1ccc(C)cc1`, 65.4% (active). The result for `CCCC(=O)Nc1ccc(Cl)c(NC(=O)CC)c1` reads -12.2%.

On to `Cc1ccc(C)c(CN2C(=O)COc3ccc(C(=O)c4ccccc4C(=O)O)cc32)c1`, for which the inhibition is 57.9% (active). With `CCc1ccc2c(CC(=O)Nc3nnc(C4CC4)s3)coc2c1`, the inhibition was -7.3%.

In the case of `Cc1cnc2cc(Cl)c(Cl)cc2n1`, the inhibition is -3.4%. As to `Cn1c(C(=O)NC2CCCCC2)cc2sccc21`, the inhibition is -4.8%.

Consider `COc1ccc(NC(=S)N(CCN(C)C)C(C)c2ccncc2)cc1Cl` (configuration not stated), for which the inhibition was -7.3%. The result for `CS(=O)(=O)N1CCc2ccc(NC(=O)C3CCCO3)cc2C1` (configuration not stated) reads 73.9% (active); that for `Cc1ccc2c(c1)N(C(=O)CCC(=O)NCc1cccc(Cl)c1)CC(C)O2` (configuration not stated), -4%. Regarding `O=C(Nc1ccc2nc(-c3ccco3)c(-c3ccco3)nc2c1)N1CCCCCC1`, the inhibition is 17.4%.

For `CC(C)(C)S(=O)(=O)c1cnc(N2CCCCC2)nc1N`, the inhibition is -1.3%. As for `Cc1ccc(CNS(=O)(=O)c2ccc(C(C)(C)C)cc2)n1C`, the figure is -5.6%. The result for `COc1ccc(CNC(=O)c2cc(-c3cc(C)cc(C)c3O)n[nH]2)cc1` reads 4%; that for `Cc1ccc(S(=O)(=O)c2nc(-c3ccccc3)oc2NCCN2CCOCC2)cc1`, 67.9% (active); that for `O=C(CCN1C(=O)C2CC=C(Cl)CC2C1=O)NCc1ccccc1` (configuration not stated), -1.9%.

Regarding `CS(=O)(=O)N(CC(=O)N1CCN(c2cccc(Cl)c2)CC1)c1cccc(F)c1`, the inhibition is 4.5%.

For `O=[N+]([O-])c1cc(Br)cc(/C=N/n2cnnc2)c1O`, the inhibition was 76.8% (active). Consider `CC(C)CNC(=O)C1CCCN(C(=O)NCc2ccccc2)C1` (configuration not stated), for which the inhibition was -8.2%. For the compound `N#C/C(=C/c1ccc(OCc2ccc(C(=O)O)cc2)cc1)C(=O)Nc1ccccc1`, the inhibition is -4.6%. With `CCOC(=O)C1CCN(C(=O)Nc2ccc3nc(-c4ccco4)c(-c4ccco4)nc3c2)CC1`, the inhibition is 53.4% (active). Regarding `COc1cc(SC#N)ccc1N=Cc1c(C)[nH]n(-c2ccc(C)cc2C)c1=O`, the inhibition was -3.1%. As for `COc1ccc(Cn2c3nc4ccccc4nc3c3c(=O)n(Cc4ccco4)cnc32)cc1`, the figure is 24.1%; as for `N/C(=N\N=C\c1ccco1)SC1CC(=O)N(c2ccc(C(=O)O)cc2)C1=O` (configuration not stated), 1.7%; as for `CCCOc1ccc(/C=N/NC(=O)CSc2ccccn2)cc1OC`, 0.2%. As for `COc1ccccc1NC(=O)CSc1nnc(Cc2cccn2C)n1-c1ccc(F)cc1`, the figure is 1.1%; as for `Nc1ccc2nc3c(=O)[nH]c(=S)[nH]c3nc2c1`, 58.3% (active); as for `Cc1cc2nc(Cl)c(Cl)nc2cc1C`, -2.6%. As for `CCn1cc(CNC(=O)c2cc([N+](=O)[O-])c(C)c([N+](=O)[O-])c2)cn1`, the figure is 55.6% (active); as for `Cc1cccc(NC(=O)c2ccc(OC3CSC3)cc2)c1`, -5%; as for `COc1ccccc1N1CCN(C(=O)C2CCN(C(=O)c3cccc(Cl)c3)CC2)CC1`, -6.5%.

Consider `CCc1cc(-c2n[nH]c(=S)n2CC(C)C)cs1`, for which the inhibition was 5.1%.

`CCCCOc1ccc(N(CC(=O)NC(C)C)C(=O)CCC(=O)Nc2ccccn2)cc1`: the inhibition is -3.4%. Consider `COc1ccc(S(=O)(=O)N2CCc3ccccc32)cc1C(=O)OCc1c(C)noc1C`, for which the inhibition was 1%. In the case of `O=S(=O)(c1ccc(Br)cc1)c1nc(-c2ccccc2)oc1NCCN1CCOCC1`, the inhibition was -4.8%. The result for `Cc1ccccc1Cn1cc(NC(=O)c2nn(C)cc2Cl)cn1` reads 60.2% (active); that for `CSc1nc2ccc(NS(=O)(=O)c3ccc(Cl)s3)cc2s1`, 1.1%; that for `CCc1nc2cc(Cl)c(Cl)cc2[nH]1`, -3%. Consider `Cc1cccc(NC(=O)CN2CCOCC2)c1C`, for which the inhibition was -9.5%. As for `CC1Cc2ccccc2N1CC(=O)Nc1ccc(S(N)(=O)=O)cc1` (configuration not stated), the figure is -7.9%. As for `CSc1nsc(SCC(=O)Nc2cccc(C(C)=O)c2)n1`, the figure is 52.6% (active); as for `CN(C)/C=N/NC(=O)c1ccccc1`, -9.5%; as for `COc1ccc2c(C)cc(N3CCOCC3)nc2c1`, -0.1%. As for `CC(=O)c1ccc2c(c1)C1C=CCC1C(C(=O)O)N2` (configuration not stated), the figure is 3.3%; as for `Cc1ccc2c(c1)N(C(=O)CCC(=O)NCc1ccccc1)CC(C)O2` (configuration not stated), -6.7%; as for `O=C(NNc1c(Cl)cccc1Cl)c1cccs1`, -4.8%. As for `CC1CCCCN1Cc1ccc(-c2nnn(CC(=O)NC3CCCCC3)n2)cc1` (configuration not stated), the inhibition is -2.1%. Consider `CC1CCCC(NC(=O)COC(=O)CCc2ccccc2)C1C` (configuration not stated), for which the inhibition was -5.4%. As for `CC1(C)c2ccccc2N2CC(=O)N[C@@]21/C=C/C=C/c1ccccc1`, the figure is 8.6%; as for `CCOC(=O)NC(=O)C(=CNc1cccc(OC)c1)C(=O)NC(=O)OCC`, -7.5%. In the case of `Cc1cccc(-n2ccc(=O)c(C(=O)Nc3ccc(S(=O)(=O)Nc4onc(C)c4C)cc3)n2)c1`, the inhibition is -7.6%. The result for `CC(=O)Nc1ccc(SCC(=O)Nc2ccc(Cl)cn2)cc1` reads 77.1% (active); that for `CC(Oc1ccc([N+](=O)[O-])cc1Cl)C(=O)Nc1ccc(C(N)=O)cc1` (configuration not stated), -5.5%. Regarding `O=C(O)CCC(=O)Nc1ccccc1C(=O)NCCc1ccccc1`, the inhibition is 2.9%. The result for `COC(=O)c1[nH]c2ccccc2c1NC(=O)c1ccccc1F` reads -5.7%. As to `CCn1ncc(/C=N\NC(=O)COc2cc(C)cc(C)c2)c1C`, the inhibition was -3.6%. As for `N#C/C(=C\c1ccccc1OCc1ccc(C(=O)O)cc1)c1ccccc1`, the figure is -4.4%; as for `c1ccc2c(c1)NC1(CCCC1)n1c-2nc2ccccc21`, -16.8%; as for `CCc1ccc(OCc2nnc(SCC(=O)NC3CCCCC3)o2)cc1`, -6.8%. As for `Cc1ccc(N2CCN(CCCN3C(=O)C4CCCN4C3=O)CC2)cc1` (configuration not stated), the figure is 1.4%; as for `COc1ccc(Cc2nnc(NC(=O)c3ccccc3Cl)s2)cc1OC`, -9.8%; as for `Cc1ccc(-n2c(=O)c3sccc3n(CC(=O)NCC3CCCO3)c2=O)cc1F` (configuration not stated), 68.5% (active). The result for `Cc1ccc2sc(NNC(=O)c3cc(=O)c4ccccc4o3)nc2c1C` reads 1.8%; that for `Cc1ccc(CNC(=O)c2cncc(Br)c2)cc1`, -2.9%.

For the compound `CCCCN(C)CCC(=O)Nc1ccc2c(c1)CCC2`, the inhibition is -2.9%. As for `CCN(CC)CCN(Cc1cc2cc3c(cc2[nH]c1=O)OCCO3)C(=S)NCCCOC`, the figure is -16.1%; as for `Cn1c(=O)c2ncn(CC(=O)N/N=C/c3ccco3)c2n(C)c1=O`, -9.9%; as for `N#C/C(=C\c1ccccc1O)C(=O)Nc1cccnc1`, -9%.

As to `Cc1cccc(N2CCN(C(=O)Cn3c(=O)[nH]c4ccsc4c3=O)CC2C)c1` (configuration not stated), the inhibition is -8.5%.

As to `CCOC(=O)c1cc(-c2cc(OC)c(OC)c(OC)c2)nc2c1c(=O)[nH]c(=O)n2Cc1ccccc1`, the inhibition is -8.7%. On to `O=C(O)c1ccc(-n2c(=O)c3ccccc3c3ccccc3c2=O)cc1`, for which the inhibition is -4%. The result for `COc1ccc(C2C(C#N)=C(N)Oc3cc(C)n(CCN4CCOCC4)c(=O)c32)cc1OC` (configuration not stated) reads -4.7%; that for `COc1ccc2[nH]c(C)c(CCNC(=S)Nc3cc(C)ccc3C)c2c1`, 83.2% (active). Regarding `Cc1cc(Cl)ccc1OCC(=O)OCC(=O)Nc1ccc(F)c([N+](=O)[O-])c1`, the inhibition was 62% (active). The result for `COCCn1nnnc1C(c1cccc(C(F)(F)F)c1)N1CCOCC1` (configuration not stated) reads -7%; that for `CC(=O)Nn1c(COc2ccccc2C)nc2ccccc2c1=O`, -4.5%; that for `N#CC(C(=O)NC1CCCCC1)=C1CCCCCC1`, 2.1%. As for `COCCn1c(=O)c2cc3c(=O)n(CCOC)c(=O)c3cc2c1=O`, the figure is -8.5%; as for `Clc1ccccc1CNCC1CCCO1` (configuration not stated), -13.9%. The result for `CC1=NN(C(=O)c2ccc(Cn3ccc([N+](=O)[O-])n3)cc2)C(O)(C(F)(F)F)C1` (configuration not stated) reads 63.4% (active).
